Sampled rows, rich in hits. Any-hit rate of the full collection: about 0.52%.
GCN5L2 inh: qHTS Assay for Inhibitors of GCN5L2. GCN5L2 HAT assay, ThioGlo1 CoA-SH fluorescence. Potency, µM (titrated, usually from 58.9 µM), for the others: top-dose activity change, negative = inhibition, usual class: inhibitors. 0.21% of 390,000 active. AID 504327, 2011
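Free CoA generated was detected with ThioGlo1 (50uM) fluorescence at Ex340nm/Em540nm, read immediately and after 20 min at room temperature. Enzyme, 20 nM in HEPES pH 7.5 buffer, saw compounds 15 min before adding 75uM H3(1-25) peptide and 70uM acetyl-CoA.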
Tb PGK inh: qHTS Assay to Find Inhibitors of Phosphoglycerate Kinase. Phosphoglycerate kinase, glycosomal (Trypanosoma brucei brucei), P07378. PGK/GAPDH coupled, Kinase-Glo luminescence, 60 min. 0.043% of 380,000 active. Potency, µM (doses to about 57.5 µM), for the others: at the top dose activity change, negative = inhibition, actives largely listed as inhibitors. AID 602233, 2012; also: nearly all actives have a fitted effect of over 60% in size
Target sequence (P07378 whole entry, looked up): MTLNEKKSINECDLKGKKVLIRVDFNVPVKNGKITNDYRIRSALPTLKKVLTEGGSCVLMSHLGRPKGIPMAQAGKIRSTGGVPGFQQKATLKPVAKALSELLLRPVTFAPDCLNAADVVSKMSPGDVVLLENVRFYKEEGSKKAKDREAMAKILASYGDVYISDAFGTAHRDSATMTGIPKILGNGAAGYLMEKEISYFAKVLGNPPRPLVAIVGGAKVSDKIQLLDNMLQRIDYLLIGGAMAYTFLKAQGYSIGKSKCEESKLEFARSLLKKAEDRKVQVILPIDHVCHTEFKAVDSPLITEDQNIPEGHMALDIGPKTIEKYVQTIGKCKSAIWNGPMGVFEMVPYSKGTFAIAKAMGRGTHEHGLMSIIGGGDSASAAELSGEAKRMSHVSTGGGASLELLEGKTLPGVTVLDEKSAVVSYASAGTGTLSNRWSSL
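Luminescent ATP detection (Kinase-Glo Plus) follows a 60-minute room-temperature incubation, with wells lacking PGK as controls. Buffer: 100 mM TEA (pH 7.6), 5 mM MgCl2, 0.01% Tween-20. Coupling enzyme GAPDH (100 nM final) supplies unstable 1,3-BPG in-well.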
USP2a block: qHTS Assay for Inhibitors of Ubiquitin-specific Protease USP2a Using CHOP2 as the Reporter; Ubiquitin carboxyl-terminal hydrolase 2 (Homo sapiens), O75604; USP2 core, Ub-CHOP2 coupled fluorogenic reporter, 485/531; Potency, µM (series often up to 38.3 µM), without a hit: at the highest dose activity change, negative = inhibition, actives largely listed as inhibitors; 0.01% of 330,000 active; AID 463254, 2010;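 also: plate controls were DMSO wells for no effect and full inhibition by NEM control for full effect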
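USP2 core (10nM final) preincubated 30min RT with compound in 20mM Tris-HCl pH 8.0, 2mM CaCl2, 2mM beta-mercaptoethanol, 0.05% CHAPS; 25nM Ub-CHOP2 plus 25nM reporter substrate added, fluorescence (Ex485/Em531) read after 60min.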
Tb PFK inh: qHTS Assay to Find Inhibitors of T. brucei phosphofructokinase | ATP-dependent 6-phosphofructokinase (Trypanosoma brucei brucei), O15648 | T. brucei PFK, ADP-Glo luminescence | Potency, µM (series often up to 57.5 µM), without a hit: at the highest dose activity, negative = inhibition, most hits filed as inhibitors | 0.17% of 330,000 active | AID 485367, 2010;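 also: 0% = uninhibited 1x PFK enzyme wells and -100% = no-enzyme wells; nearly all actives have a fitted effect of over 60% in size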
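1.25 nM PFK with 0.5 mM F6P and 0.1 mM ATP in 0.1 M TEA pH 8.0, 5 mM MgCl2, incubated 45 min at room temperature; ADP measured by ADP-Glo luminescence; compounds titrated up to 57 uM.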
GLS inh: qHTS for Inhibitors of Glutaminase (GLS). Glutaminase kidney isoform, mitochondrial (Homo sapiens), O94925. GLS enzymatic activity, qHTS titration. Potency, µM (titrated, usually from 45.5 µM), for the others: at the top dose activity change, negative = inhibition, actives largely listed as inhibitors. 0.21% of 410,000 active
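Read-out is an Amplex red fluorescence increase coupled through glutamate oxidase and HRP, measured before and after 30 min room-temperature incubation. hKGA is in 45 mM KH2PO4 (pH 8.2) with 0.02% Tween-20; glutamine added as 1mM solution.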
* = called active by the depositor; i = inactive; ? = inconclusive; . = no result given; ! = not active in a repeat; [ ] = remark or other dose. Calls follow the shape of the dose curve; as a rule, active = well fitted curve in the direction sought with a large enough effect; inconclusive = small, poorly fitted or top-dose-only effect, or another doubt; inactive = no such curve, though single readings can be large; an effect the other way counts as inactive or inconclusive. Unless noted, % is scaled to controls: 0 for no effect and ±100 for the full control effect; potency is read from the fitted curve at half-maximal effect.

SMILES	GCN5L2 inh	Tb PGK inh	USP2a block	Tb PFK inh	GLS inh
CC1(C)Cc2c(sc3ncn4c(=S)[nH]nc4c23)CO1	22.4µM*	-8.9%	0.0%	-7.2%	12.6µM*
COc1cc2c(ccc3cc(OC)c(OC)c(O)c32)cc1O	-16.3%	11.2µM*	-29.8%	?	7.94µM*
COCC1=C(C(=O)OC(C)OC(=O)OC(C)C)N2C(=O)C(NC(=O)/C(=N\OC)c3csc(N)n3)C2SC1 (stereo not drawn)	.	.	.	.	-2.1%
CC(=O)C[C@H]1[C@H](O[C@H]2[C@H](OC(C)C(=O)N[C@@H](C)C(=O)N[C@H](CCC(=O)N[C@@H](CCCCN)C(=O)N[C@H](C)C(=O)O)C(N)=O)[C@@H](NC(=O)O)C(O)O[C@@H]2CO)O[C@H](CO)[C@@H](O)[C@@H]1O (stereo partly drawn)	.	.	.	.	-0.3%
O=c1oc2c(O)c(O)cc3c(=O)oc4c(O)c(O)cc1c4c23	?	0.891µM*	1.12µM*	?	2.82µM*!
COC(=O)Cc1c(C)c2cc3c(c(C)c2oc1=O)OCN(CCc1ccccc1F)C3	?	0.2%	.	.	52.5%
CC(C)C[C@H](NC(=O)[C@@H]1Cc2c([nH]c3ccccc23)C2c3ccccc3C(=O)N21)C(=O)N1CCC[C@@H]1C(=O)O (stereo partly drawn)	-12.0%	8.6%	1.4%	-4.9%	12.6µM*
COc1ccc(C(=O)OCC(=O)N2CCc3ccccc3C2)cc1OC	-3.2%	-6.4%	1.6%	-2.7%	-10.8%
Cc1ccc(-c2cc(C(=O)N3CCOCC3)c3ccccc3n2)o1	22.4µM*	-11.8%	1.8%	-1.3%	4.7%
CCOc1ccc(NC(=O)N2CCN(S(=O)(=O)c3ccc4c(ccn4C)c3)CC2)cc1	1.3%	-2.9%	.	.	6.3%
Cc1cccc(OCC(=O)N(Cc2ccc(C(C)(C)C)cc2)Cc2ccco2)c1	-14.5%	-9.0%	.	.	-17.8%
CCOc1ccc(NC(=O)/C=C\C(=O)N(c2ccc(C(C)C)cc2)C(C(=O)NCc2ccco2)c2ccc(F)cc2)cc1 (stereo not drawn)	-11.4%	6.0%	.	.	-6.9%
CCCCCCCCc1ccc(-c2ccc(C(=O)O)cc2)cc1	20µM*	.	.	.	.
CCCc1nc(C(C)(C)O)c(C(=O)OCc2oc(=O)oc2C)n1Cc1ccc(-c2ccccc2-c2nn[nH]n2)cc1	2.5%	.	.	.	-22.5%
CN(CCOc1ccc(C[C@H](Nc2ccccc2C(=O)c2ccccc2)C(=O)O)cc1)c1ccccn1	31.6µM*	.	.	.	.
CCOC(=O)C1Nc2ccccc2C2c3ccccc3CC12 (stereo not drawn)	.	4.9%	.	.	14.1µM*
C#CCOCCOCCOCCNc1nc(N2CCOCC2)nc(N2CCN(C(=O)CCCCCCCCCCNC(=O)[C@H]([C@@H](C)CC)n3cc(CCCCN=C(N)N)nn3)CC2)n1	0.5%	-8.9%	-3.6%	-19.4%	-4.5%
Cn1c(/C=C/c2ccccc2)nc2ccccc21	-4.9%	i	-0.6%	?	2.6%
Cc1cccc(CNC(=O)C2CCN(S(=O)(=O)c3ccc4c(c3)CCCN4C(=O)C3CCC3)CC2)c1	-2.8%	-7.8%	.	.	0.2%
Cn1nnnc1SCC1=C(C(=O)O)N2C(=O)[C@@H](NC(=O)[C@H](O)c3ccccc3)[C@H]2SC1	-10.8%	?	-3.0%	2.9%	10µM*
C#CCOCCOCCOCCNc1nc(N2CCN(C(=O)CCCCCCCCCCNC(=O)[C@H](CCCN=C(N)N)n3cc(C[C@@H](C)CC)nn3)CC2)nc(N2CCN(C(=O)CCCCCCCCCCNC(=O)[C@@H]([C@H](C)CC)n3cc(CCCCCN)nn3)CC2)n1	-5.2%	.	10µM*	?	.
Cn1nnnc1SCC1=C(C(=O)O)N2C(=O)C(NC(=O)C(OC=O)c3ccccc3)C2SC1 (stereo not drawn)	5.2%	.	.	.	.
C[C@@H]1O[C@@]2(CS1)CN1CCC2CC1	.	.	.	.	0.2%
CC1CCn2c(nc3cc(C(=O)NCc4ccc(OC(C)C)cc4)ccc32)C1 (stereo not drawn)	-2.6%	i	.	.	3.8%
O=c1[nH]c(/C=C\c2ccc(O)c(O)c2)nc(O)c1[N+](=O)[O-]	19.2%	-17.2%	-7.3%	17.3%	7.94µM*
SMILES	GCN5L2 inh	Tb PGK inh	USP2a block	Tb PFK inh	GLS inh
COc1cccc(-n2c(SCC(=O)NCCC3=CCCCC3)nc3n[nH]c(C)c3c2=N)c1	3.4%	-1.7%	-17.5%	9.2%	20µM*
Cc1cc(N2CCN(c3ccccc3F)CC2)nc2cc(O)ccc12	12.6µM*	1.9%	-8.5%	0.2%	0.7%
Cc1nn(-c2ccccc2)c(Cl)c1/C=N/Nc1ccc(Cl)c(C(=O)O)c1	-7.2%	-4.4%	-0.2%	3.4%	15.8µM*
O=C(CCc1nnc2n(Cc3ccc(Cl)cc3)c(=O)c3ccccc3n12)N1CCN(c2ccccn2)CC1	3.4%	-2.8%	-0.1%	-12.8%	11.2µM*
CC(=O)Oc1cc(C(=O)OCC(=O)N2CCc3ccccc3C2)cc(OC(C)=O)c1OC(C)=O	0.5%	?	3.5%	25.7%	6.31µM*
O=C(C(Cc1ccccc1)n1cccc1)N1CCN(c2ccccc2)CC1 (stereo not drawn)	-11.8%	-5.9%	-9.5%	-4.9%	3.4%
O=C1CCCC/C1=C\Nc1ccc(S(=O)(=O)Nc2cnc3ccccc3n2)cc1	22.4µM*	-1.3%	2.9%	1.9%	11.3%
CN(C)c1ccc(NC(=O)Cn2cc(S(=O)(=O)Cc3ccccc3Cl)c3ccccc32)cc1	-14.6%	.	.	.	2.3%
CCOC(=O)[C@H](CCc1ccccc1)N[C@H]1CCCN2CCC[C@@H](C(=O)O)N2C1=O	.	.	.	.	0.2%
Cc1ccc(-c2cc(C(=O)N3CCN(c4ccccc4O)CC3)c3ccccc3n2)cc1	-2.4%	4.5%	-0.9%	0.5%	7.08µM*
CCN1CCN(C(=O)N[C@H](C(=O)N[C@@H]2C(=O)N3[C@@H](C(=O)O)C(C)(C)S[C@@H]23)c2ccccc2)C(=O)C1=O	.	.	.	.	25.1µM*
O=C(CNC(=O)c1cccs1)NCC(=O)OCc1c(Cl)cccc1Cl	-6.1%	-5.5%	0.7%	1.8%	0.6%
Cn1c(=O)c2sccc2n2c(CCCC(=O)Nc3ccc(Oc4ccccc4)cc3)nnc12	-4.3%	0.6%	.	.	3.0%
COCC(=O)Nc1cc(Sc2ccccc2)ccc1N=C(NC(=O)OC)NC(=O)OC	-8.9%	.	.	.	18.7%

Bioassay records from PubChem BioAssay.
